Each structure is given as a SMILES string. Active and inactive are the calls of the source. Calls come from the whole dose curve; as a rule, active = well fitted curve in the direction sought with a large enough effect; inactive = no such curve, though single readings can be large or run the other way.

The assay can be described thus: qHTS for small molecule inhibitors of Yes1 kinase: Counter Assay (AID 686950).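 Note: no kinase present so only ADP-Glo detection of a fixed ADP amount is tested; luminescence from ADP-Glo reporting ADP in a fixed ATP and ADP mixture; 0% = DMSO wells with ATP plus ADP and -100% = ATP-only wells without ADP.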 The note with it: series mostly up to 76.9 µM; activity change, negative = inhibition: at the top concentration. The text has this: The Src family of non-receptor protein tyrosine kinases contains nine members, including Yes1, Src, Fyn, Lyn, and […]. These kinases have important roles in a variety of cellular functions, such as cell proliferation, survival, and differentiation. Src, the most well characterized member of this family, has been previously identified as a proto-oncogene. […] In melanoma, it has been shown that Yes1, and not other family members, such as Src, is functionally involved in the malignant phenotype. Additionally, a recent study examining the downregulation of Yes1 by shRNA found significant effects on cell survival/growth for basal-like and Her2-positive breast cancers. Despite the potential for Yes1 to be a target for the above-described cancers, there are very few reports on the identification of potent and selective inhibitors of Yes1 kinase. Antagonists of Yes1 would further elucidate Yes1 biology and help to confirm whether Yes1 is a viable target for therapeutic intervention in a variety of cancers.
A compound that inhibits Yes1 could be important for the treatment of various cancers in which Yes1 is highly expressed and can also be used as a tool compound to help further elucidate Yes1 biology. To that end, we have developed a sensitive HTS biochemical assay for Yes1 activity. This assay was screened against several small compound libraries to look for modulators of activity. The cherrypicked compounds were screened against this counter assay, which evaluates whether the compounds have any effect on the ADP-Glo detection kit. Compounds that show inhibition in this assay have interference with the detection system. Inactivity is the desired output for this assay.
NIH Molecular Libraries Probe Production Centers Network [MLPCN]
NIH Chemical Genomics Center [NCGC]
Two microliter of buffer (columns 1-48) are dispensed into Greiner, white solid-bottom 1536-well assay plates. Compounds (23 nL) are then transferred via Kalypsys pin tool equipped with 1536-pin array (10 nL slotted pins, V&P Scientific, San Diego, CA). The library compounds are in columns 5-48 and columns 1-4 serve as controls with DMSO. Following addition of compound and a 20 minute incubation, 1 uL of substrate/product mix (ATP and ADP from Sigma-Aldrich, St. Louis, MO) is added to columns 1, 2, 5-48 and 1 uL of substrate (ATP) is added to columns 3-4, and the plate is incubated for 60 minutes at room temperature. The amount of ADP is then quantified by the ADP-Glo Kit (Promega, Madison, WI). First, 2 uL of the first kit reagent is added, and the reaction is incubated for 45 minutes; then, 4 uL of the second kit reagent are added and the reaction is incubated for 30 minutes at which time the luminescence is read on a Viewlux plate reader (Perkin-Elmer, Waltham, MA). The final concentration of reagents in the reaction are 0.08 mM ATP and 0.02 mM ADP (or 0.1 mM ATP in the no ADP control columns), 100 uM EGTA, 10 mM MgCl2, 50 mM Tris pH 7.5, 1 mM DTT, 150 mM NaCl, 0.01% Brij-35, and 5% glycerol. Data are normalized to DMSO-treated control columns with ATP and […] (maximum signal) and with just ATP (minimum signal).
Regarding `CCS(=O)(=O)c1ccc(OC)c(Nc2ncc(-c3cccc(C(C)=O)c3)o2)c1`, the “activity change, negative = inhibition” value was 10% (inactive).
On to `CC1=C(C(=O)Nc2ccc3[nH]ncc3c2)C(c2ccc(F)cc2)N=C(c2ccc(C(F)(F)F)nc2)N1` (stereo not given), for which the “activity change, negative = inhibition” value is 0.65% (inactive).
Still for that read-out and setting: as for `CC(=O)NCc1cccc(C#Cc2cncnc2Nc2ccc(OCc3cccc(F)c3)c(Cl)c2)c1`, the figure is -1.46% (inactive).
The same measure, in the same setting: as for `COc1cc(N2CCN(C(C)C)CC2)ccc1Nc1nc(Nc2ccc(F)cc2C(=O)NCC(O)CO)c2cc[nH]c2n1` (stereo not given), the figure is 4.59% (inactive); as for `CCOc1ccc2c(-c3ccnc(Nc4cccc(C(F)(F)F)c4)n3)cnn2n1`, 5.21% (inactive).
Same read-out and setting: the result for `CC(C)c1ccc(-c2cc(-c3cn[nH]c3-c3ccccn3)ccn2)cc1` reads -3.94% (inactive); that for `N#Cc1cccc(Nc2nccc(-c3cnn4ncccc34)n2)c1`, 6.09% (inactive); that for `COC(=O)c1ccc2c(c1)/C(=C/c1cc(Br)c(O)c(Br)c1)C(=O)N2`, 36.9% (inactive).
Take `Nc1ncnc2occ(-c3ccc(NC(=O)Nc4cc(C(F)(F)F)ccc4F)cc3)c12`: the compound was called inactive.
Turning to `COc1ccc2c(-c3ccnc(Nc4cccc(OC(F)(F)F)c4)n3)cnn2n1`, the “activity change, negative = inhibition” value was 0.583% (inactive).
Same read-out and setting: the result for `CC(Oc1cc(-n2cnc3ccc(OCC4CCN(C)CC4)cc32)sc1C(N)=O)c1ccccc1Cl` (stereo not given) reads 3.77% (inactive); that for `CCc1nn2ncccc2c1-c1ccnc(NC2CC2)n1`, 12.6% (inactive).
The same measure, in the same setting: as for `CCCN1CCC(c2ccc(Nc3nc(Nc4cc(F)ccc4C(N)=O)c4cc[nH]c4n3)c(OC)c2)CC1`, the figure is 116% (inactive); as for `Cc1ccc(C(=O)NC2CCCCC2)cc1-c1ccc(C(=O)NCC2CC2)cc1`, 1.21% (inactive).
Consider `Cc1nc(-c2ccccc2)n2nc(NCCCN3CCOCC3)ncc12`, for which the “activity change, negative = inhibition” value was 2.49% (inactive).
As for `COc1cc(C=NNc2ncnc3[nH]ncc23)ccc1O`, the “activity change, negative = inhibition” value is 7.43% (inactive).
On the same count and under the same terms, the result for `O=C1NC(=O)C(c2ccccc2Cl)=C1Nc1cc(Cl)c(O)c(Cl)c1` reads -1.75% (inactive); that for `COc1ccc(-c2cc(-c3cn[nH]c3-c3ccccn3)ccn2)cc1`, 4.02% (inactive).
The same measure, in the same setting: as for `O=C(Nc1n[nH]c2nc(-c3ccco3)c(Br)cc12)C1CC1`, the figure is -4.51% (inactive); as for `Cc1nnc(-c2cccc(-c3ccc(C(=O)NCC4CC4)cc3)c2)o1`, -0.614% (inactive); as for `Nc1ncnc2occ(-c3ccc(NC(=O)Nc4cc(C(F)(F)F)cc(C(F)(F)F)c4)cc3)c12`, 9.02% (inactive).
Still for that read-out and setting: as for `CS(=O)(=O)CCNCc1ccc(-c2ccc3ncnc(Nc4ccc(OCc5ccccc5)cc4)c3c2)o1`, the figure is 0.334% (inactive); as for `Cc1ccc(C(=O)NC(C)C)cc1-c1ccc(C(=O)NCC2CC2)cc1`, 1.9% (inactive); as for `COc1ccc2nc3c4nc5ccc(OC)cc5c4c4c(=O)[nH]c(=O)c4c3c2c1`, -2.58% (inactive).
On to `Cc1ccc(NC(=O)c2ccoc2)cc1-c1ccc(C(=O)NCC2CC2)cc1`, for which the “activity change, negative = inhibition” value was -2.26% (inactive).
Still for that read-out and setting: the result for `CS(=O)(=O)CCNCc1ccc(-c2ccc3ncnc(Nc4ccc(OCc5ccccc5)c(Br)c4)c3c2)o1` reads 6.79% (inactive); that for `CCN(CC)Cc1ccc(Nc2nccc(-c3cnn4ncccc34)n2)cc1`, -0.239% (inactive); that for `CCS(=O)(=O)c1ccc(OC)c(Nc2ncc(-c3cccc(F)c3)o2)c1`, 4.68% (inactive).
Same read-out and setting: as for `CS(=O)(=O)CCNCc1ccc(-c2ccc3ncnc(Nc4ccc(OCc5ccccc5)c(C(F)(F)F)c4)c3c2)o1`, the figure is 2.39% (inactive); as for `COC(=O)c1cncc(C=Cc2c(C)cc(O)cc2C)c1`, 0.356% (inactive).
Take `CS(=O)(=O)CCNCc1nc(-c2ccc3ncnc(Nc4ccc(F)c(Cl)c4)c3c2)cs1`: the “activity change, negative = inhibition” value is 7.02% (inactive).
On the same count and under the same terms, the result for `N#Cc1ccc2c(-c3ccnc(NC4CC4)n3)c(-c3ccc(F)cc3)nn2c1` reads 0.192% (inactive); that for `CS(=O)(=O)CCN(CC#N)Cc1ccc(-c2ccc3ncnc(Nc4ccc(OCc5cccc(F)c5)c(Cl)c4)c3c2)o1`, 1.43% (inactive).
The same measure, in the same setting: the result for `O=C(Nc1n[nH]c2cc(-c3cc(F)ccc3F)ccc12)C1CC1` reads 2.29% (inactive); that for `NS(=O)(=O)c1ccc(-c2ccc3c(NC(=O)C4CC4)n[nH]c3c2)cc1`, 1.35% (inactive).
Still for that read-out and setting: the result for `O=C1NC(=O)C(c2ccccc2)=C1Nc1ccccc1` reads -1.63% (inactive); that for `Cc1cc(-c2ccccn2)cc(C)c1C=Cc1cncc(-c2nn[nH]n2)c1`, -1.94% (inactive).
On to `c1ccc(Oc2ccc(Nc3ncc(-c4ccccc4)o3)cc2)cc1`, for which the “activity change, negative = inhibition” value is 3.15% (inactive).
Still for that read-out and setting: as for `COc1cccc(-n2ncc3c(NN=Cc4ccc(F)cc4)ncnc32)c1`, the figure is -1.32% (inactive); as for `NS(=O)(=O)c1cccc(Nc2cc(-c3ccc(F)cc3)[nH]n2)c1`, -1.67% (inactive).

The record behind these values is PubChem BioAssay (NCATS).
